Source: PubChem BioAssay (NCI)
The panel holds about 83,000 compounds, 20% with a hit somewhere; the sample as a whole holds those more often.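 Single-concentration screen, 48 h exposure, 96-well plates. Endpoint: percent growth. Below 10 = active.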 A number with no mark means an inactive call. Activity calls are given as the source filed them.

What follows are compounds tested on SK-MEL-2 melanoma (assay: NCI-60 one-dose screen, 48 h (100 = growth as untreated, 0 = no growth, -100 = all killed)). Settings: 10 µM unless noted.
Experimental: Growth inhibition of the SK-MEL-2 human tumor cell line is measured as a screen for anti-cancer activity. Cells are grown in 96 well plates and exposed to the test compound for 48 hours. Compounds are tested at a single concentration, which is 10^-5 M for most compounds. The reported endpoint is percent growth (GI% or GIPRCNT), where numbers from 0 - 100% represent growth inhibition, and numbers from -100% - 0 represent cell death. For example, a value of 40 represents 60% growth inhibition. A value of 0 means no net growth occurred over the course of the experiment. A value of -40 indicates 40% of cells at the beginning of the experiment died by the end of the experiment. A value of -100 means all cells are dead at the end of the experiment.
NCI-60 Human Tumor Cell Lines Screen was performed using the standard one-dose NCI protocol, which is described in more detail at https://dtp.cancer.gov/discovery_development/nci-60/default.htm.
Compounds with GIPRCNT values below 10 were considered active. Activity score was based on GIPRCNT using the following formula: […]
Score is 0 for GIPRCNT values of 100 or above, 50 for GIPRCNT values of 0, and 100 for GIPRCNT values of -100.

Compound | growth
C=CC(=O)Nc1ccc(C)c(Oc2ccc(Cl)cc2)c1 | 41.8%
CCOc1ccc(C(=O)NC(=S)Nc2ccc(S(N)(=O)=O)cc2)cc1 | 104% [100 µM]
CN(C)c1nc(NCCNS(=O)(=O)c2ccc(C3=Nc4c(N)nc(N)nc4NC(c4ccc(Cl)cc4)C3)cc2)nc(Nc2ccc(F)cc2)n1 (stereo not given) | -2.74% (active)
COc1ccc(/C=C/c2nc3ccccc3n3c(-c4ccc(Cl)cc4)nnc23)cc1 | 99.8%
CC(=O)N1CCN(Cc2ccc3c(NNC(=O)c4cnccn4)nc4cc(F)ccc4n23)CC1 | 43.5%
COc1ccc(C(=O)/C=C/c2ccccc2Cl)cc1S(N)(=O)=O | 108%
CC(=O)Oc1ccccc1C(=O)[Se]C(=NC1CCCCC1)NC1CCCCC1 | -74.5% (active)
C[C@H](Nc1nc(NCCc2ccccc2)nc2ccccc12)c1ccccc1 | -92% (active)
COc1ccc2c(c1)c(-c1cc3nc(-c4cn(C)c5ncccc45)cc(N)n3n1)cn2C | -71.9% (active)
O=C(NNc1nc2cc(F)ccc2n2c(CN3CCCCC3)ccc12)c1cnccn1 | -67.2% (active)
O=C(CN1C(=O)/C(=C/c2ccccc2F)SC1=S)N1CCOCC1 | 99.1%
COc1cc(C2CC(c3cc(OC)c(OC)c(OC)c3)=Nc3c(N)nc(N)nc3N2)ccc1Oc1nc(NCCO)nc(N2CCOCC2)n1 (stereo not given) | 105%
COc1ccc(-c2nc(SC(C)C)nc(NCCc3c[nH]c4ccccc34)c2C#N)cc1 | 74.6%
Cn1cc(-c2nnc(N)nc2-c2c[nH]c3ccc(Br)cc23)c2cc(Br)cnc21 | 35.4%
CC(=O)Nc1cccc(-c2nc3cc(-c4ccc(O)cc4)ccc3n2C)c1 | 52.6%
Cn1cc(-c2cc(N)n3nc(-c4cn(C)c5ccc(Cl)cc45)cc3n2)c2ccccc21 | 114%
CC(=O)c1cc(C(=O)c2ccccc2)n2c1ccc1ccccc12 | 117%
O=C(c1ccccc1)c1ccc2nc(-c3ccc(F)cc3)[nH]c2c1 | 62.4%
Cc1ccc(C(=O)CSc2nc3ccc(F)cc3c(=O)n2-c2ccc(Cl)cc2)cc1 | 99.1%
COc1ccc(/C=C2\C(=O)Nc3ccc(Cl)cc32)cc1OCc1ccccn1 | 96.2%

Compound | growth
N=C1N=C(SCc2nc3ccccc3[nH]2)NC(=O)/C1=C/c1ccc(Cl)cc1 | 105%
CCC(C)(C)c1ccc(OCCCCCCN2CCN(c3ccncc3)CC2)cc1 | 71.6%
CC(C)c1sc(NC(=O)c2cc(NC(=O)c3cc(NC(=O)c4cscn4)cn3C)cn2C)nc1C(=O)NCCCN(C)C | -79.4% (active)
O=C(/C=C/c1ccc(-c2ccccc2)cc1)c1nc2ccccc2n1Cc1ccc(Br)cc1 | 65.8%
Clc1cccc(-c2ccc(OCCCN3CCN(c4ccncc4)CC3)cc2)c1 | 74%
CC12CC[C@@H]3[C@]4(C)COC(c5c(F)cccc5F)O[C@@H]4CC[C@@]3(C)[C@@H]1CC(C1=CCOC1=O)O2 (stereo not given in full) | 81.2%
CCCCSc1nc(NCCc2c[nH]c3ccccc23)c(C#N)c(-c2ccc(OC)cc2)n1 | 76.6%
C=C1CC[C@@H]2[C@]3(C)COC(c4cn[nH]c4-c4ccc(F)cc4)O[C@@H]3CC[C@@]2(C)[C@@H]1C/C=C1/C(=O)OCC1O (stereo not given in full) | -39% (active)
CCCCCCCCOc1cccc(S(=O)(=O)Nc2ccc(C)cc2C(=O)O)c1 | 89.7%
COc1cccc(/C=C/C(=O)c2ccc(OC)c(S(N)(=O)=O)c2)c1 | 96.5%
COc1ccc(C(=O)Nc2n[nH]c(Nc3ccccc3)c2C#N)cc1 | 110%
C#CCOc1ccc(/C=N/Nc2nc(-c3cc4cc(Br)ccc4oc3=O)cs2)cc1OC | 105%
O=C(c1ccccc1)c1ccc2nc(-c3cccc(Cl)c3)[nH]c2c1 | 106%
COc1cc2c(c(OC)c1OC)C(=O)CC(c1cccc(NC(=O)[C@@H](N)CC(C)C)c1)O2 (stereo not given in full) | 99.3%
N/C(=N\c1nc2ccccc2s1)NC(=O)NCCCCCCO | 50.1%
CN1CCN(Cc2ccc(C(=O)Nc3cccc(C#Cc4cccc5[nH]nc(N)c45)c3)cc2C(F)(F)F)CC1 | -88.9% (active)
CCCSc1nc(NCCc2c[nH]c3ccccc23)c(C#N)c(-c2ccc(F)cc2)n1 | 92%
Cc1occc1C(=O)NN1C(=O)/C(=C/C=C/c2ccc([N+](=O)[O-])o2)SC1=S | -71.8% (active)
CCOC(=O)c1ccc(Nc2nc(NN)nc(-c3ccc(OC)cc3)c2C#N)cc1 | 114%
O=C(CN1C(=O)/C(=C/c2ccccc2Cl)SC1=S)N1CCOCC1 | 103%
